Test results as given in PubChem BioAssay AID488789 (Broad Institute, 2010).
Entries with a potency or affinity are not part of this list. Records with an inconclusive call do not appear. Unmarked numbers belong to inactive results.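 Rule for the calls: active = samples whose fitted half-maximal inhibition concentration is no more than ten times the top valid dose tested; inconclusive = flat response between -70 and -30, or invalid curve fit; inactive = flat within 30 of zero, potency above limit, or signal rising.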

target: Trypsin (Sus scrofa) (UniProt P00761); test: trypsin protease activity blockade – biochemical, quenched peptide fluorescence, cherry-pick, selectivity assay for Rce1 protease inhibitor project, dose response (AID 488789); conditions: porcine trypsin, quenched peptide cleavage fluorescence; series mostly up to 10 µM; activity change, negative = inhibition: at the top concentration;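 note: more negative means stronger trypsin inhibition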
Sequence (P00761 whole entry, looked up): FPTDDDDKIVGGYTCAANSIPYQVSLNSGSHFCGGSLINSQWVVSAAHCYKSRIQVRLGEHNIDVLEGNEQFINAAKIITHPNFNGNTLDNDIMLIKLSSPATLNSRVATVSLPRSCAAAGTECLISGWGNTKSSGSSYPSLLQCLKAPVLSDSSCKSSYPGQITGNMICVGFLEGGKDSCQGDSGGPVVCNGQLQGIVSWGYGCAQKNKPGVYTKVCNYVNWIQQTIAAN

SMILES | activity change, negative = inhibition [%]
Cc1ccnc(-n2c(-c3ccco3)nc3ccccc3c2=O)c1 | -2.18
Clc1ccc(C[n+]2c(-c3ccccc3)cc(-c3ccccc3)cc2-c2ccccc2)cc1 | 8.29
CC(=O)OCC[N+](C)(C)C | 3.93
O=[N+]([O-])c1ccc(C[n+]2c(-c3ccccc3)cc(-c3ccccc3)cc2-c2ccccc2)cc1 | 87.5
Cc1nccc2c1[nH]c1ccccc12 | 5.43
CCOc1ccc(C2C(C#N)=C(N)Oc3c2c(=O)oc2ccccc32)cc1 (stereo not drawn) | 13.7
c1ccc(CCCN2CCN(CCOC(c3ccccc3)c3ccccc3)CC2)cc1 | 10.9
CCOC(=O)[C@@H]1[C@H]2COc3ccc(Br)cc3[C@@H]2N2C(=O)N(c3cccc(C)c3)C(=O)[C@]12C | 3.99
CN1CCN(c2ccc([N+](=O)[O-])c(Sc3nncn3C)c2)CC1 | 6.55
C=CCn1c(O)c(C(CC)=Nc2ccc(N(CC)CC)cc2)c(=O)[nH]c1=O | 11.1
Cc1ccc(-c2cc(-c3ccccc3)cc(-c3ccccc3)[n+]2-c2ccccc2)cc1 | -4.16
C=CC[N+]1(C)CC[C@]23c4c5ccc(O)c4O[C@H]2C(=O)CC[C@@]3(O)[C@H]1C5 (stereo partly drawn) | 11.1
CN1CC(C(=O)c2ccc(Cl)cc2)C(c2ccc(Cl)cc2Cl)C1 (stereo not drawn) | 6.7
